Reference: the supplement of paper PMC8269313
Counter-ions that a name gives are not always drawn.

System: 4T1
Assay: % inhibition of 4T1 cell number vs DMSO control; higher = stronger growth inhibition
Details: 1 µM, 3 days
In short: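 4T1-H2B-GFP mouse breast cancer cells (3000 per well, 2% FBS medium) were seeded in 96-well imaging plates on plastic, denuded lung or mCAF1 fibroblast-derived matrix, Matrigel (15 μg/mL) or 0.2% gelatin; edge wells were left unused. After 16 h, kinase inhibitors were added at 1 μM final for 3 days. Plates were formalin-fixed, DAPI-stained and imaged on an INCell Analyzer 2200, and GFP-positive nuclei were counted. Percent inhibition of cell number was calculated relative to DMSO control.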

[1] = substrate: lung fibroblast-derived matrix
[2] = substrate: mCAF1 fibroblast-derived matrix

**Q.** How did the “% inhibition of 4T1 cell number” value (substrate: Matrigel) turn out when `CC(=O)c1ccc(N2CCOCC2)cc1O` [DNA-PK Inhibitor III] was run?
**A.** 0.894%

**Q.** What about the “% inhibition of 4T1 cell number” value (substrate: gelatin) of the same compound?
**A.** -13.7%

**Q.** And the “% inhibition of 4T1 cell number” value [1]?
**A.** -5.23%

**Q.** What about the “% inhibition of 4T1 cell number” value [2] of the same compound?
**A.** -5.96%

**Q.** What about the “% inhibition of 4T1 cell number” value (substrate: plastic) of the same compound?
**A.** -24.1%

**Q.** Which results are given for `O=C1C(Cl)=C(N2C(=O)CCC2=O)C(=O)c2ccccc21` [MEK Inhibitor II]?
**A.** % inhibition of 4T1 cell number (substrate: Matrigel): -30.5%; % inhibition of 4T1 cell number (substrate: gelatin): -13.5%; % inhibition of 4T1 cell number [1]: -5.8%; % inhibition of 4T1 cell number [2]: 50.2%; % inhibition of 4T1 cell number (substrate: plastic): -66.5%

**Q.** How did the “% inhibition of 4T1 cell number” value (substrate: Matrigel) turn out when `N#CC(c1ccnc(NCCc2cccnc2)n1)c1nc2ccccc2s1` (stereo not given) [JNK Inhibitor V] was run?
**A.** -8.79%

**Q.** And the “% inhibition of 4T1 cell number” value (substrate: gelatin)?
**A.** 6.99%

**Q.** What about the “% inhibition of 4T1 cell number” value [1] of the same compound?
**A.** -8.74%

**Q.** And the “% inhibition of 4T1 cell number” value [2]?
**A.** 52.2%

**Q.** And the “% inhibition of 4T1 cell number” value (substrate: plastic)?
**A.** 8.02%

**Q.** For `CO[C@H]1C[C@@H]2CC[C@@H](C)[C@@](O)(O2)C(=O)C(=O)N2CCCC[C@H]2C(=O)O[C@H]([C@H](C)C[C@@H]2CC[C@@H](O)[C@H](OC)C2)CC(=O)[C@H](C)/C=C(\C)[C@@H](O)[C@@H](OC)C(=O)[C@H](C)C[C@H](C)/C=C/C=C/C=C/1C` [Rapamycin], which “% inhibition of 4T1 cell number” value (substrate: Matrigel) is on record?
**A.** -18.4%

**Q.** And the “% inhibition of 4T1 cell number” value (substrate: gelatin)?
**A.** -32%

**Q.** And the “% inhibition of 4T1 cell number” value [1]?
**A.** -0.258%

**Q.** And the “% inhibition of 4T1 cell number” value [2]?
**A.** 23.7%

**Q.** And the “% inhibition of 4T1 cell number” value (substrate: plastic)?
**A.** -50.8%

**Q.** How did the “% inhibition of 4T1 cell number” value (substrate: Matrigel) turn out when `c1ccc2c(-c3ccncc3)c[nH]c2c1` [Rho Kinase Inhibitor III, Rockout] was run?
**A.** -26.4%

**Q.** And the “% inhibition of 4T1 cell number” value (substrate: gelatin)?
**A.** -33.3%

**Q.** And the “% inhibition of 4T1 cell number” value [1]?
**A.** -7.01%

**Q.** What about the “% inhibition of 4T1 cell number” value [2] of the same compound?
**A.** 37.7%

**Q.** And the “% inhibition of 4T1 cell number” value (substrate: plastic)?
**A.** -78.9%

**Q.** `CNc1cc2c(Nc3cccc(Br)c3)ncnc2cn1` was tested. Which “% inhibition of 4T1 cell number” value (substrate: Matrigel) did it give?
**A.** -6.51%

**Q.** What about the “% inhibition of 4T1 cell number” value (substrate: gelatin) of the same compound?
**A.** -93.8%

**Q.** And the “% inhibition of 4T1 cell number” value [1]?
**A.** 25.4%

**Q.** What about the “% inhibition of 4T1 cell number” value [2] of the same compound?
**A.** 6.09%

**Q.** And the “% inhibition of 4T1 cell number” value (substrate: plastic)?
**A.** -25.5%

**Q.** For `N#C/C(=C\c1ccc(O)c(O)c1)C(=O)NCc1ccccc1`, which “% inhibition of 4T1 cell number” value (substrate: Matrigel) is on record?
**A.** -13.1%

**Q.** What about the “% inhibition of 4T1 cell number” value (substrate: gelatin) of the same compound?
**A.** 42.5%

**Q.** What about the “% inhibition of 4T1 cell number” value [1] of the same compound?
**A.** -21.1%

**Q.** What about the “% inhibition of 4T1 cell number” value [2] of the same compound?
**A.** 15.2%

**Q.** What about the “% inhibition of 4T1 cell number” value (substrate: plastic) of the same compound?
**A.** -38%

**Q.** Which “% inhibition of 4T1 cell number” value (substrate: Matrigel) does the source give for `CNCCNS(=O)(=O)c1cccc2cnccc12` [H-8, Dihydrochloride] here?
**A.** -17.7%

**Q.** And the “% inhibition of 4T1 cell number” value (substrate: gelatin)?
**A.** 25.7%

**Q.** What about the “% inhibition of 4T1 cell number” value [1] of the same compound?
**A.** -6.96%

**Q.** What about the “% inhibition of 4T1 cell number” value [2] of the same compound?
**A.** 30.5%

**Q.** And the “% inhibition of 4T1 cell number” value (substrate: plastic)?
**A.** -63%

**Q.** Which results are given for `COc1cc2ncnc(Nc3cccc(Cl)c3)c2cc1OC`?
**A.** % inhibition of 4T1 cell number (substrate: Matrigel): 19.4%; % inhibition of 4T1 cell number (substrate: gelatin): -16.6%; % inhibition of 4T1 cell number [1]: -4.35%; % inhibition of 4T1 cell number [2]: 6.77%; % inhibition of 4T1 cell number (substrate: plastic): 36%

**Q.** What does the source list for `CCC(=O)Nc1ccc2ncnc(Nc3cccc(Br)c3)c2c1`?
**A.** % inhibition of 4T1 cell number (substrate: Matrigel): -8.72%; % inhibition of 4T1 cell number (substrate: gelatin): -108%; % inhibition of 4T1 cell number [1]: -2.26%; % inhibition of 4T1 cell number [2]: -19.4%; % inhibition of 4T1 cell number (substrate: plastic): -59.2%

**Q.** Which results are given for `Cn1c2ccccc2c2c3c(c4c5ccccc5n(CCC#N)c4c21)CNC3=O`?
**A.** % inhibition of 4T1 cell number (substrate: Matrigel): 50.9%; % inhibition of 4T1 cell number (substrate: gelatin): 67.2%; % inhibition of 4T1 cell number [1]: -8.31%; % inhibition of 4T1 cell number [2]: 34.5%; % inhibition of 4T1 cell number (substrate: plastic): 72.7%

**Q.** With `CC(C)[C@H](CO)Nc1nc(Nc2cccc(Cl)c2)c2ncn(C(C)C)c2n1` [Purvalanol A] as the compound, how does the “% inhibition of 4T1 cell number” value (substrate: Matrigel) read?
**A.** -8.87%

**Q.** And the “% inhibition of 4T1 cell number” value (substrate: gelatin)?
**A.** 15.8%

**Q.** And the “% inhibition of 4T1 cell number” value [1]?
**A.** 83.6%

**Q.** What about the “% inhibition of 4T1 cell number” value [2] of the same compound?
**A.** 40.3%

**Q.** What about the “% inhibition of 4T1 cell number” value (substrate: plastic) of the same compound?
**A.** -20.5%
